Data published in the supplement of paper PMC4466140.

Target: AgAbp1
Test: SPOT peptide array binding signal intensity (averaged, normalized) (arbitrary units (background-subtracted, floor 0; scale differs between SH3 domains)); higher = stronger binding of the SH3 domain to the peptide
Procedure, shortened: (§1)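 Binding signal is given in arbitrary units that differ between domains and is the normalized, background-subtracted spot intensity averaged across replicates. Each GST-SH3 fusion from one of four yeast species was made in E. coli BL21(DE3), purified on glutathione Sepharose and incubated at 10 μg/ml overnight at 4°C on cellulose-bound synthetic 15-mer peptides in which cysteines were replaced by serines. Detection used anti-GST antibody, an HRP anti-mouse secondary and luminol, followed by imaging and Genespotter quantification.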

| Binder | SPOT peptide array binding signal intensity |
| --- | --- |
| RSLRKRPTSPSISGS | 197 |

Target: AgBbc1
Test: as above
Procedure, shortened: as §1

| Binder | SPOT peptide array binding signal intensity |
| --- | --- |
| RSLRKRPTSPSISGS | 232 |

Target: AgBem1-D1
Test: as above
Procedure, shortened: as §1

| Binder | SPOT peptide array binding signal intensity |
| --- | --- |
| RSLRKRPTSPSISGS | 118 |

Target: AgBzz1-D1
Test: as above
Procedure, shortened: as §1

| Binder | SPOT peptide array binding signal intensity |
| --- | --- |
| RSLRKRPTSPSISGS | 62.5 |

Target: AgBzz1-D2
Test: as above
Procedure, shortened: as §1

| Binder | SPOT peptide array binding signal intensity |
| --- | --- |
| RSLRKRPTSPSISGS | 63 |

Target: AgCyk3
Test: as above
Procedure, shortened: as §1

| Binder | SPOT peptide array binding signal intensity |
| --- | --- |
| RSLRKRPTSPSISGS | 23 |

Target: AgFus1
Test: as above
Procedure, shortened: as §1

| Binder | SPOT peptide array binding signal intensity |
| --- | --- |
| RSLRKRPTSPSISGS | 464 |

Target: AgHof1
Test: as above
Procedure, shortened: as §1

| Binder | SPOT peptide array binding signal intensity |
| --- | --- |
| RSLRKRPTSPSISGS | 77 |

Target: AgHse1
Test: as above
Procedure, shortened: as §1

| Binder | SPOT peptide array binding signal intensity |
| --- | --- |
| RSLRKRPTSPSISGS | 1610 |

Target: AgLsb1
Test: as above
Procedure, shortened: as §1

| Binder | SPOT peptide array binding signal intensity |
| --- | --- |
| RSLRKRPTSPSISGS | 7 |

Target: AgLsb4
Test: as above
Procedure, shortened: as §1

| Binder | SPOT peptide array binding signal intensity |
| --- | --- |
| RSLRKRPTSPSISGS | 326 |

Target: AgMyo5
Test: as above
Procedure, shortened: as §1

| Binder | SPOT peptide array binding signal intensity |
| --- | --- |
| RSLRKRPTSPSISGS | 1 |

Target: AgNbp2
Test: as above
Procedure, shortened: as §1

| Binder | SPOT peptide array binding signal intensity |
| --- | --- |
| RSLRKRPTSPSISGS | 724 |

Target: AgRvs167
Test: as above
Procedure, shortened: as §1

| Binder | SPOT peptide array binding signal intensity |
| --- | --- |
| RSLRKRPTSPSISGS | 9.67 |

Target: AgSho1
Test: as above
Procedure, shortened: as §1

| Binder | SPOT peptide array binding signal intensity |
| --- | --- |
| RSLRKRPTSPSISGS | 80.5 |

Target: AgSla1-D1-D2
Test: as above
Procedure, shortened: as §1

| Binder | SPOT peptide array binding signal intensity |
| --- | --- |
| RSLRKRPTSPSISGS | 698 |

Target: AgSla1-D3
Test: as above
Procedure, shortened: as §1

| Binder | SPOT peptide array binding signal intensity |
| --- | --- |
| RSLRKRPTSPSISGS | 3.5 |

Target: CaAbp1-D1
Test: as above
Procedure, shortened: as §1

| Binder | SPOT peptide array binding signal intensity |
| --- | --- |
| RSLRKRPTSPSISGS | 1720 |

Target: CaAbp1-D2
Test: as above
Procedure, shortened: as §1

| Binder | SPOT peptide array binding signal intensity |
| --- | --- |
| RSLRKRPTSPSISGS | 1730 |

Target: CaBbc1
Test: as above
Procedure, shortened: as §1

| Binder | SPOT peptide array binding signal intensity |
| --- | --- |
| RSLRKRPTSPSISGS | 522 |

Target: CaBem1-D1
Test: as above
Procedure, shortened: as §1

| Binder | SPOT peptide array binding signal intensity |
| --- | --- |
| RSLRKRPTSPSISGS | 57.5 |

Target: CaBzz1-D1
Test: as above
Procedure, shortened: as §1

| Binder | SPOT peptide array binding signal intensity |
| --- | --- |
| RSLRKRPTSPSISGS | 86 |

Target: CaBzz1-D2
Test: as above
Procedure, shortened: as §1

| Binder | SPOT peptide array binding signal intensity |
| --- | --- |
| RSLRKRPTSPSISGS | 94.5 |

Target: CaCyk3
Test: as above
Procedure, shortened: as §1

| Binder | SPOT peptide array binding signal intensity |
| --- | --- |
| RSLRKRPTSPSISGS | 201 |

Target: CaFus1
Test: as above
Procedure, shortened: as §1

| Binder | SPOT peptide array binding signal intensity |
| --- | --- |
| RSLRKRPTSPSISGS | 985 |

Target: CaHof1
Test: as above
Procedure, shortened: as §1

| Binder | SPOT peptide array binding signal intensity |
| --- | --- |
| RSLRKRPTSPSISGS | 0.75 |

Target: CaHse1
Test: as above
Procedure, shortened: as §1

| Binder | SPOT peptide array binding signal intensity |
| --- | --- |
| RSLRKRPTSPSISGS | 204 |

Target: CaLsb1
Test: as above
Procedure, shortened: as §1

| Binder | SPOT peptide array binding signal intensity |
| --- | --- |
| RSLRKRPTSPSISGS | ≤ 0 |

Target: CaLsb4
Test: as above
Procedure, shortened: as §1

| Binder | SPOT peptide array binding signal intensity |
| --- | --- |
| RSLRKRPTSPSISGS | 338 |

Target: CaMyo5
Test: as above
Procedure, shortened: as §1

| Binder | SPOT peptide array binding signal intensity |
| --- | --- |
| RSLRKRPTSPSISGS | 6 |

Target: CaNbp2
Test: as above
Procedure, shortened: as §1

| Binder | SPOT peptide array binding signal intensity |
| --- | --- |
| RSLRKRPTSPSISGS | 1160 |

Target: CaRvs167
Test: as above
Procedure, shortened: as §1

| Binder | SPOT peptide array binding signal intensity |
| --- | --- |
| RSLRKRPTSPSISGS | 27.5 |

Target: CaRvs167-3
Test: as above
Procedure, shortened: as §1

| Binder | SPOT peptide array binding signal intensity |
| --- | --- |
| RSLRKRPTSPSISGS | 210 |

Target: CaSho1
Test: as above
Procedure, shortened: as §1

| Binder | SPOT peptide array binding signal intensity |
| --- | --- |
| RSLRKRPTSPSISGS | 972 |

Target: CaSla1-D1-D2
Test: as above
Procedure, shortened: as §1

| Binder | SPOT peptide array binding signal intensity |
| --- | --- |
| RSLRKRPTSPSISGS | 226 |

Target: CaSla1-D3
Test: as above
Procedure, shortened: as §1

| Binder | SPOT peptide array binding signal intensity |
| --- | --- |
| RSLRKRPTSPSISGS | 1.5 |

Target: ScAbp1
Test: as above
Procedure, shortened: as §1

| Binder | SPOT peptide array binding signal intensity |
| --- | --- |
| RSLRKRPTSPSISGS | 65 |
